Several values for one entry are separate records, joined by “and”; a condition that tells them apart may be missing. Equal entries are not always repeated. Records with an inconclusive call do not appear. Activity calls are given as the source filed them. Calls follow the shape of the dose curve; as a rule, active = well fitted curve in the direction sought with a large enough effect; inconclusive = small, poorly fitted or top-dose-only effect, or another doubt; inactive = no such curve, though single readings can be large; an effect the other way counts as inactive or inconclusive.

Assay [1] can be described thus: Confirmatory screen GU Rhodamine qHTS for Zika virus inhibitors qHTS (AID 1347157). Also: nearly all actives have a fitted effect of over 70% in size. Also: potency is read from the fitted curve at half-maximal effect. The essentials:
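Unlinked NS2B/NS3, 25 nM; Rhod110 peptide, 1.5 microM; compounds, up to 114 microM. Reaction run 15 min at RT in 10 mM Tris-HCl pH 8.0, 0.01% Tween 20; kinetic fluorescence change fitted with a 4-parameter Hill model.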
A general note: qHTS replaces the single test concentration by a dilution series.

Assay [2] concerns Zika virus NS2B-NS3 protease (unlinked complex). In words: Primary screen GU Rhodamine qHTS for Zika virus inhibitors: Unlinked NS2B-NS3 protease assay (AID 1347159). Also: nearly all actives have a fitted effect of over 60% in size. Also: potency is read from the fitted curve at half-maximal effect. The essentials: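 Percent inhibition came from the 15-min rise in Rhodamine110 fluorescence (1.5 microM substrate, ~15% conversion), normalized to no-inhibitor and no-enzyme wells and Hill-fitted. Unlinked protease, 25 nM, pH 8.0 Tris buffer; compounds up to 114 microM, 15-min preincubation.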

Assay [3] concerns Zika virus NS2B-NS3 protease (linked construct). Put plainly: Primary screen NINDS Rhodamine qHTS for Zika virus inhibitors (AID 1347160). Also: nearly all actives have a fitted effect of over 55% in size. Also: potency is read from the fitted curve at half-maximal effect. The essentials:
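Rhodamine110-peptide cleavage (1.5 µM substrate) by 25 nM linked NS2B-NS3 enzyme at pH 8.0 (Tris, Tween 20), after 15 min RT preincubation with compounds; 15-min fluorescence change normalized to controls and Hill-fitted.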

Assay [4] in a line: Confirmatory screen NINDS Rhodamine qHTS for Zika virus inhibitors (AID 1347161). Also: nearly all actives have a fitted effect of over 60% in size. Also: potency is read from the fitted curve at half-maximal effect. The essentials:
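Purified NS2B-NS3 protease with the NS2B hydrophilic domain joined by a flexible linker (25 nM) in 10 mM Tris-HCl pH 8.0, 0.01% Tween 20, preincubated 15 min at RT with compound; Rhodamine110 peptide substrate 1.5 µM; fluorescence change over 15 min; 4-parameter Hill fit.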

Assay [5] deals with Zika virus NS2B-NS3 protease (linked). Put plainly: 384 well plate NINDS AMC confirmatory qHTS for Zika virus inhibitors (AID 1347163). Also: nearly all actives have a fitted effect of over 50% in size. Also: potency is read from the fitted curve at half-maximal effect. Summed up:
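Fluorescence at 355/460 nm was read after 25 minutes of cleavage of 30 microM Ac-VKTGKR-AMC at room temperature, in the dark. Before substrate addition, compounds (up to 1 mM final) sat ~15 minutes with 5, 30 or 60 nM linked protease. Signals were normalized to no-enzyme and no-inhibitor wells.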

In assay [6] the test system is Zika virus NS2B-NS3 protease (linked construct). Put plainly: 384 well plate NINDS Rhodamine confirmatory qHTS for Zika virus inhibitors (AID 1347164).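 Also: fluorescence from protease cleavage of Ac-LKRR-rhodamine 110 substrate; nearly all actives have a fitted effect of over 65% in size.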 Also: potency is read from the fitted curve at half-maximal effect. The essentials:
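Fluorescence read at ex 485 nm/em 538 nm, 25 min after adding 10 microM Ac-LKRR-Rd substrate at room temperature in the dark; signal normalized to no-enzyme and no-inhibitor controls. Enzyme final 5, 30 or 60 nM; compounds, ~15 min preincubation.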

Assay [7] can be described thus: Vero cells viability qHTS for Zika virus inhibitors (AID 1347167). Also: potency is read from the fitted curve at half-maximal effect. Summed up:
(§1)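 To flag cytotoxic protease inhibitors, viability is measured by ATP-dependent luminescence (CellTiter Glo) after cells attached overnight receive compound for 24 to 48 hours in DMEM with 4% FBS.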

Assay [8] can be described thus: Tertiary RLuc qRT-PCR qHTS assay for Zika virus inhibitors (AID 1347169). Also: nearly all actives have a fitted effect of over 55% in size. Also: potency is read from the fitted curve at half-maximal effect. The essentials: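 Luminescence read-out: live-cell Renilla luciferase substrate applied to infected Vero cells, signal measured after 1-1.5 hrs. Cells had received compound before ZIKV-RLuc (Cambodian strain, MOI 1-2) infection and were incubated 48-72 hrs at 37 degrees C.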
Background: Quantitative PCR measures a nucleic acid by following its amplification.

A short description of assay [9]: ZIKV-mCherry secondary qHTS for Zika virus inhibitors (AID 1347158). Also: potency is read from the fitted curve at half-maximal effect. The essentials:
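Percent infection is the share of Hoechst-identified Vero nuclei with mCherry signal above 450 RFU (3 SD over negative controls). Cells were infected with recombinant ZIKV-mCherry at MOI 1 after compound addition and imaged 48–72 h later.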

Assay [10] is described as follows: HepG2 cells viability qHTS for Zika virus inhibitors (AID 1347168). Also: potency is read from the fitted curve at half-maximal effect. Summed up: as §1
The nature of assay [11]: qHTS to identify inhibitors of the type 1 interferon - major histocompatibility complex class I in skeletal muscle: primary screen against the NCATS Mechanism Interrogation Plate v5.0 (MIPE) Libary (AID 1347411). Also: nearly all actives have a fitted effect of over 65% in size. Also: potency is read from the fitted curve at half-maximal effect. Summed up:
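Luminescence from CRISPR HiBit-tagged endogenous HLA-B in human myoblasts reported MHC class I level after 24 h of IFN-beta (4 ng/ml) plus compound. Compounds ran as 11-point 1:3 series, top 46 uM final.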

Assay [12] can be described thus: qHTS to identify inhibitors of the type 1 interferon - major histocompatibility complex class I in skeletal muscle: primary screen against the NCATS LOPAC collection (AID 1347405).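 Also: lytic HiBiT luminescence reporting HLA-B protein level.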 The essentials:
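After 24 h at 37 C with compounds (7-point, 1:4.3 dilutions, 46 uM top final) plus 4 ng/ml IFN-beta, luminescence from lytic HiBiT detection was measured. HLA-B*08:01 in C25cl48 myoblasts carried an endogenous C-terminal HiBiT tag; medium lacked dexamethasone.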

Assay [13] can be described thus: qHTS for inhibitors of adenylyl cyclases using a fission yeast platform: a pilot screen against the NCATS LOPAC library (AID 1347410). Summed up: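 Read-out: fbp1-GFP fluorescence by laser scanning cytometry (488 nm laser), a gain of signal when AC/cAMP-PKA signalling is inhibited. Strain CHP2027 expressing AC9, GNAS and PDE4D2; compounds at up to 57 µM; 18 h, 30C.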

The nature of assay [14]: Validation qHTS assay for inhibitors of Activation Induced Cytidine Deaminase (AID): UDG Counterscreen signal (AID 1347427). The essentials:
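Fluorescence at 560 nm excitation, 665 nm emission reports UDG signal after 250 mM NaOH (2x) addition and 30 min. Enzymes (AID 1 uM, UDG 2 U/mL, at 4/3x) preincubated 10 min with compound, then 4 h with 4x 250 nM DJC20/DJC23 substrate at room temperature.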

In assay [15] the target is Single-stranded DNA cytosine deaminase (Homo sapiens) (UniProt Q9GZX7). In words: Validation qHTS assay for inhibitors of Activation Induced Cytidine Deaminase (AID): AID signal (AID 1347429). Summed up:
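Compounds (final up to 114 uM) preincubated with AID plus UDG; 250 nM DJC20/DJC23 substrate mix (4x stock) added, 4 hr at room temperature, then NaOH, 30 min. Read 1 fluorescence at 540 nm excitation, 590 nm emission.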

A short description of assay [16]: Primary qHTS for inhibitors of La Crosse Virus (LACV) - induced cell death in SH-SY5Y cells (AID 1508616).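 Also: top concentration of the series differs between compounds; higher means more rescue of cells from virus-induced death.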 The essentials:
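Rescue of virus-induced death was read as ATPLite luminescence after 6 days at 37C, scaled between DMSO wells with LACV and without virus. Cells were SH-SY5Y, 6000/well, infected at 0.01 MOI after compound addition.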

Single-stranded DNA cytosine deaminase (Homo sapiens), sequence (Q9GZX7 whole entry, looked up): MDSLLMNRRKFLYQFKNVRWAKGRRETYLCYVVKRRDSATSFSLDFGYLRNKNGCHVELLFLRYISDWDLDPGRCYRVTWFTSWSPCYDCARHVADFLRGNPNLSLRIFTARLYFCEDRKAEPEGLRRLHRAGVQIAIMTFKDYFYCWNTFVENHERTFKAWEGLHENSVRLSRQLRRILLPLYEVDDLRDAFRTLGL

Take `O=C(Nc1cc(C(F)(F)F)cc(C(F)(F)F)c1)c1cc(Cl)ccc1O`: the Potency in assay [1] was 4.94 µM (active); in [2], 2.82 µM (active); in [3], 7.94 µM (active); in assay [4] it was 7.84 µM (active); in [6], 35.5 µM (active); in assay [7], 1.47 µM (active). In assay [8], the Potency was 0.415 µM (active). Also, the Potency result in assay [5] was “inactive”.
In the case of `O=C(Nc1nc2cccc(-c3ccc(CN4CCS(=O)(=O)CC4)cc3)n2n1)C1CC1`, the Potency result in assay [2] and in assay [3] was “inactive” in each case.
Consider `Clc1cccc(-n2nnnc2NCc2ccccc2Oc2ccccn2)c1Cl`, for which the Potency entry in [2] and in [3] was “inactive” each time.
Take `Cn1c(=O)n(-c2ccc(C(C)(C)C#N)cc2)c2c3cc(-c4cnc5ccccc5c4)ccc3ncc21`: the Potency result in assay [2] was “inactive”.
With `COc1cc2c(Nc3ccc(NC(=O)c4ccccc4)cc3)ncnc2cc1OCCCN1CCOCC1`, the Potency entry in assay [2] and in [3] was “inactive” throughout.
As to `CS(=O)(=O)N1CCN(Cc2cc3nc(-c4cccc5[nH]ncc45)nc(N4CCOCC4)c3s2)CC1`, the Potency entry in assay [2] and in assay [3] was “inactive” in each case.
With `COC(=O)Nc1nc2ccc(C(=O)c3ccc(F)cc3)cc2[nH]1`, the Potency result in assay [2] and in assay [3] was “inactive” each time.
For `CCn1cc(-c2ccnc3[nH]c(-c4cccc(CN(C)C)c4)cc23)c(-c2ccc(NC(=O)N(C)C)cc2)n1`, the Potency entry in [2], in [3], in assay [4] and in [7] was “inactive” throughout.
For the molecule `Clc1cccc(-c2nnnn2Cc2cccnc2)c1Cl`, the Potency entry in [2] and in assay [3] was “inactive” in each case.
In the case of `CC1(O)CC(c2nc(-c3ccc4ccc(-c5ccccc5)nc4c3)c3c(N)nccn23)C1` (stereo unspecified), the Potency entry in assay [2] and in assay [3] was “inactive” throughout.
Regarding `CS(=O)(=O)c1ccc(-c2cnc(N)c(C(=O)Nc3ccccc3)n2)cc1`, the Potency entry in assay [2] and in [3] was “inactive” throughout.
Turning to `N#Cc1c(O)c2c(-c3ccc(-c4ccccc4O)cc3)csc2[nH]c1=O`, the Potency in assay [1] was 2.21 µM (active); in assay [3] it was 2.51 µM (active); in assay [4] it was 2.2 µM (active) and 2.48 µM (active); in assay [5] it was 8.91 µM (active). Further, the Potency entry in [9], in [6], in assay [7], in assay [10], in [8] and in assay [11] was “inactive” throughout.
Turning to `C[C@@]12O[C@@H](C[C@]1(O)CO)n1c3ccccc3c3c4c(c5c6ccccc6n2c5c31)CNC4=O`, the Potency is 8.91 µM (active) in assay [9], 16.5 µM (active) in assay [10] and 0.739 µM (active) in assay [11]. Also, the Potency result in assay [5], in [6] and in [7] was “inactive” in each case.
As for `COc1cc2c(cc1-c1c(C)noc1C)ncc1[nH]c(=O)n([C@H](C)c3ccccn3)c12`, the Potency result in assay [1], in assay [2] and in assay [4] was “inactive” each time. Further, the Potency in [8] is 0.37 µM (active).
Turning to `Nc1cc(C(F)(F)F)c(-c2cc(N3CCOCC3)nc(N3CCOCC3)n2)cn1`, the Potency entry in assay [2] and in assay [3] was “inactive” throughout.
As for `O=C(O)Cn1nnc(-c2cc(N3CCC(Oc4cc(F)ccc4Br)CC3)no2)n1`, the Potency in [1] was 27.8 µM (active); in [2], 22.4 µM (active); in [4] it was 35 µM (active); in [6], 79.4 µM (active); in [8] it was 1.17 µM (active). For the same molecule, the Potency entry in [3], in assay [5] and in assay [11] was “inactive” in each case.
Turning to `CC(=O)Nc1nc(C)c(-c2ccc(Cl)c(S(=O)(=O)NCCO)c2)s1`, the Potency entry in assay [2] and in assay [3] was “inactive” each time.
On to `C=CC(=O)Nc1cccc(Oc2nc(Nc3ccc(N4CCN(C)CC4)cc3OC)ncc2Cl)c1`, for which the Potency result in [2] and in assay [3] was “inactive” each time.
Turning to `Nc1ccccc1NC(=O)c1ccc(CNC(=O)OCc2cccnc2)cc1`, the Potency result in assay [2] and in [3] was “inactive” each time.
As for `Cc1cc(CN2CCN(c3c(Br)cnc4nc(-c5ccc(N6CCN(C)CC6)cc5)[nH]c34)CC2)no1`, the Potency result in [9], in assay [2], in [3], in assay [4] and in assay [5] was “inactive” in each case. For the same molecule, in [11], the Potency was 6.58 µM (active).
For `Cc1c(C)n(Cc2ccc(-c3ccccc3C(=O)O)cc2)c2ccc(C(=O)N[C@@H](C)c3ccc([N+](=O)[O-])cc3)cc12`, the Potency result in [9], in assay [7], in assay [10] and in assay [11] was “inactive” in each case. Further, the Potency in assay [2] is 2.82 µM (active); in [4], 3.12 µM (active); in assay [5], 112 µM (active); in assay [6] it was 22.4 µM (active).
Regarding `CCOC(=O)C1=C(C)NC2=C(C(=O)CC(C)(C)C2)C1c1ccc(-c2ccccc2)cc1` (stereo unspecified), the Potency result in [2], in assay [3], in assay [4], in assay [5], in [6] and in assay [7] was “inactive” throughout. In addition, the Potency result in assay [10] was “inactive”. Also, the Potency in assay [11] was 3.3 µM (active).
On to `Cn1cc(-c2ccncc2)c(-c2ccc(OCc3ccc4ccccc4n3)cc2)n1`, for which the Potency entry in assay [2] and in assay [3] was “inactive” each time.
`Nc1ncnc2c1c(-c1cccc(OCc3ccccc3)c1)cn2C1CC(CN2CCCC2)C1` (stereo unspecified): the Potency result in [2] and in assay [3] was “inactive” each time.
For `O=c1c2ccccc2nc2n1CCc1c-2[nH]c2ccccc12`, the Potency result in assay [2], in assay [3], in [5] and in [7] was “inactive” throughout. Besides, the Potency in assay [4] was 62.2 µM (active); in [6] it was 56.2 µM (active). Besides, the result in assay [12], in [13], in [14], in assay [15] and in [16] was inactive.
`COc1cc2c(Oc3ccc(-c4cnc(Nc5ccc(F)cc5)n(C)c4=O)cc3F)ccnc2cc1OCCCN1CCOCC1`: the Potency entry in assay [2] and in [3] was “inactive” throughout.
Consider `CN(C)Cc1c(C(=O)NCCOc2ccc(C(=O)NO)cc2)oc2ccccc12`, for which the Potency entry in [2] and in assay [3] was “inactive” throughout.

(Values after PubChem BioAssay (NCATS).)
